# Only some compounds are listed: those with a hit (about 6.2% of all), similar ones and a draw of the others.
# KB-3-1 tox: kills parental KB-3-1 adenocarcinoma cells. 400,000 compounds, 1.4% hits. KB-3-1 viability, CellTiter-Glo ATP luminescence, 72 h. Potency, µM (doses to about 46.1 µM), usual class: cytotoxic. AID 1347075; further: nearly all actives have a fitted effect of over 60% in size
#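 Cells are dispensed, compounds pinned in, plates held at 37 °C for 72 h, then CellTiter-Glo is added and luminescence read after 10 minutes. Cell line: parental KB-3-1 in phenol-red-free DMEM, 10% FBS.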
# HT1080 IDH1KD tx: kills HT-1080 cells with IDH1 knockdown; HT-1080 IDH1 knockdown viability, ATP luminescence, 48 h; Potency, µM (doses to about 46.1 µM), usual class: cytotoxic; 360,000 compounds, 2% hits; AID 686971
#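 Cytotoxicity counter-line: IDH1KD HT-1080, 48 h, CellTiter-Glo. Curves classed by r2, magnitude and activity.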
# KB-V1 cytotox: kills drug-selected multidrug resistant KB-V1 cells; KB-V1 MDR cells viability, CellTiter-Glo, 72 h; Potency, µM (top dose mostly 46.1 µM), actives largely listed as cytotoxic; 400,000 compounds, 3.4% hits; further: nearly all actives have a fitted effect of over 60% in size
#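 Readout: CellTiter-Glo luminescence, 10 min after addition. Cells: KB-V1 MDR subline, 72 h at 37 degrees C with compound. Analysis: corrected, normalized data fitted to concentration-effect curves.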
# ATXN viability: reduces viability in counter-screen for ATXN expression inhibitors; S2 cells (HEK-293 line with an ATXN2-luciferase reporter) viability, CellTiter-Fluor protease fluorescence, 24 h; Potency, µM (doses to about 56.7 µM), actives largely listed as cytotoxic; 400,000 compounds, 0.49% hits; further: nearly all actives have a fitted effect of over 40% in size
# HT1080NT lethal: kills 2HG-producing HT-1080-NT fibrosarcoma cells. AID 686970. HT-1080-NT fibrosarcoma viability, CellTiter-Glo ATP luminescence, 48 h. 360,000 compounds, 1.6% hits. Potency, µM (top dose mostly 46.1 µM), actives largely listed as cytotoxic;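 further: NT is the 2HG producing partner of a matched IDH1 knockdown line; nearly all actives have a fitted effect of over 55% in size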
#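 A 48-hour cytotoxicity screen used HT-1080-NT cells plated 2 hours before compound delivery. ATP-based CellTiter-Glo luminescence measured viability, normalized to DMSO and no-cell controls.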
# ATXN2 expr inh: inhibitors of ATXN2 expression; 360,000 compounds, 0.72% hits; Potency, µM (titrated, usually from 57 µM), most hits filed as inhibitors; HEK-293 ATXN2-luciferase reporter, luminescence, 24 h; further: nearly all actives have a fitted effect of over 55% in size
#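 ATXN2-luciferase reporter cells (luciferase flanked by upstream and downstream ATXN2 gene portions) were treated 24 h at 37 °C with compounds at up to 57 uM. SteadyGlo luminescence gave expression; GF-AFC fluorescence gave viability.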
# Numbers stand for hits; i = inactive; ? = inconclusive; nt = no result shown; [ ] = another dose, or the depositor's remark. The call rests on the fitted dose curve; in most records, active means well fitted curve in the direction sought with a large enough effect; inconclusive means small, poorly fitted or top-dose-only effect, or another doubt; inactive means no such curve, though single readings can be large; an effect the other way counts as inactive or inconclusive.
SMILES,KB-3-1 tox,HT1080 IDH1KD tx,KB-V1 cytotox,ATXN viability,HT1080NT lethal,ATXN2 expr inh
Cc1ccc(SCc2c(C#N)c3ccccc3n2C)cc1,i,i,i,i,i,i
Fc1ccccc1NC(=S)N1CCN(C/C=C/c2ccccc2)CC1,?,i,16µM,i,i,i
CC1=Nn2c(nnc2-c2cc(-c3ccccc3)n[nH]2)SC1,i,i,i,i,i,i
COc1cc(C(=O)Nc2ccc(C)cn2)c([N+](=O)[O-])cc1OC,i,i,i,i,i,i
CS(=O)(=O)c1ccc(C(=O)Nc2ccc(Cl)c(-c3ccccn3)c2)c(Cl)c1,nt,nt,nt,nt,nt,i
Cc1nn(-c2ccccc2)c2c1C(c1ccc([N+](=O)[O-])cc1)N1C(=N2)C(=O)Nc2ccccc21 (stereo unspecified),23µM,i,18µM,i,i,i
CN(C)[C@@H]1C(=O)C(C(=O)NCN2CCCC2)=C(O)[C@@]2(O)C(=O)C3=C(O)c4c(O)cccc4[C@@](C)(O)C3C[C@@H]12 (stereo partly specified),nt,nt,nt,i,nt,i
CCOC(=O)CCc1c(C)nc2c(-c3ccccc3)c(C)[nH]n2c1=O,i,nt,i,i,nt,i
COc1ccc(C(=O)NCCNC(=O)c2ccc(OC)cc2)cc1,?,i,i,i,i,i
O=C(O)c1ccc(OCCN2CCCCC2)cc1,nt,nt,nt,i,nt,i
CCn1c2ccccc2c2cc(NC(=O)COc3ccccc3OC)ccc21,4.61µM,16.4µM,6.51µM,i,?,i
O=c1ccn([C@@H]2O[C@H](CO)[C@H](O)[C@@H]2F)c(=O)[nH]1,nt,nt,nt,nt,nt,i
O=C(NNC1=C(C(=O)C(F)(F)F)CCC1)c1ccc(Cl)cc1,i,7.9µM,i,?,?,?
Cc1ccc2nc(SCC(=O)Nc3cccc(F)c3)nc(=O)n2c1,?,i,9.2µM,?,i,i
COC(=O)c1cccc(CN2C(=O)C(C)Oc3ccc(C)cc32)c1 (stereo unspecified),i,i,i,i,i,i
CCc1c(C)nc2ncnn2c1N1CCCC(C(=O)NCCc2ccccc2)C1 (stereo unspecified),?,?,13µM,i,i,i
FC(F)(F)c1nnc(-c2ccccc2)nc1Sc1ccc(Cl)cc1,?,?,?,nt,?,28µM
Cc1ccc(NC(=O)Cn2cccc2C2=NC(c3ccccc3)CO2)cc1C (stereo unspecified),?,i,15µM,i,i,i
O=C(Nc1ccc([N+](=O)[O-])cc1)Nc1ccc(Cl)cc1F,?,i,18µM,i,i,?
CCOC(=O)N1CCN(c2cc3[nH]c(=S)[nH]c3cc2F)CC1,i,i,i,i,i,i
O=C(Cn1c(=O)n(CCCS(=O)(=O)C2CCCCC2)c(=O)c2ccccc21)Nc1ccccc1C(F)(F)F,i,nt,i,i,nt,i
COCC(=O)Nc1cc(OC)cc(OC)c1,i,i,i,i,i,i
N[C@@H](CCC(=O)N[C@@H](CS)C(=O)NCC(=O)O)C(=O)O,nt,nt,nt,i,nt,i
CCOc1ccc2c3c(c(=O)oc2c1OCC)CCCC3,i,i[9.24 µM],7.3µM,?,i,i
CCCCCOC(=O)Nc1nc(=O)n([C@@H]2O[C@H](C)[C@@H](O)C2O)cc1F (stereo partly specified),nt,nt,nt,nt,nt,i
SMILES,KB-3-1 tox,HT1080 IDH1KD tx,KB-V1 cytotox,ATXN viability,HT1080NT lethal,ATXN2 expr inh
Cc1cccc(N2CCN(C(=O)CNC(=O)c3cccc([N+](=O)[O-])c3)CC2)c1C,i,i,?,i,i,i
CC(=O)c1ccccc1NS(=O)(=O)c1c(C)nn(-c2ccccc2)c1C,i,i,9.2µM,i,i,i
CCCc1c(-c2cccc(Cl)c2)ncn1Cc1ccccc1OC,?,?,16.4µM,?,?,i
Cc1nc(S(=O)(=O)N2CCN(c3ccccc3F)CC2)cn1C,i,nt,?,i,nt,i
O=[N+]([O-])c1c(Nc2ccccc2O)ccc2nonc12,i,i,i,?,i,i
COC(=O)[C@]12CCCCC=C1N(CCc1ccc(OC)c(OC)c1)C(=O)[C@H](CC(=O)NCc1cccs1)C2,i,i,i,nt,i,nt
CCc1ccc(S(=O)(=O)/N=C2/C=C(Sc3ncn[nH]3)C(=O)c3ccccc32)cc1,i,5.2µM,i,?,5.8µM,16µM
Cc1ccc(-c2cc(C(=O)Nc3nccs3)c3ccccc3n2)c(C)c1,i,i,13µM,?,i,i
COC(=O)C1CCN(Cc2ccc3c(c2)CN(C(=O)c2sc(C)nc2C)CCO3)CC1,nt,nt,nt,i,nt,nt
O=C(Nc1cccnc1)c1cc(-c2cccnc2)nc2ccc(Br)cc12,i,i,i,i,i,i
CC(=O)SCC(CC(=O)c1ccc(C)cc1)C(=O)O (stereo unspecified),nt,nt,nt,i,nt,i
CC1CC(=O)c2c(cc3c(-c4c(O)cc(O)c5c(O)c6c(cc45)OC(C)CC6=O)c(O)cc(O)c3c2O)O1 (stereo unspecified),?,5.2µM,?,i,4.6µM,20µM
O=C(CSc1nc2ccccc2nc1N1CCCCC1)N1CCN(c2ccccc2)CC1,?,i,21µM,i,i,i
Cc1ccc(NS(=O)(=O)c2cc3c4c(cccc4c2)C(=O)NC3=O)cc1C,14.6µM,5.17µM,?,i,7.31µM,?
CN(C)S(=O)(=O)c1ccc(Cl)c(C(=O)Nc2ccccc2[N+](=O)[O-])c1,i,i,16µM,i,i,i
COc1ccc2[nH]c3nc(SCc4nnc(-c5ccc(C)cc5)o4)nnc3c2c1,?,?,?,nt,?,20µM
S=c1sc2c(Cl)ncnc2n1-c1ccccc1,?,?,?,?,20.6µM,nt
CCOc1ccc(Br)cc1S(=O)(=O)Nc1cccc(S(=O)(=O)N(C)c2ccccc2)c1,?,i,4.11µM,i,i,i
O=C(c1ccccc1)c1c[nH]cc1-c1ccccc1,i,i,i,i,i,i
CCCCCCn1cc(CN2CC(N3CCN(Cc4cccc(C)c4)CC3)CS2(=O)=O)nn1 (stereo unspecified),i,i,i,i,i,i
COc1cccc(NC(=O)CN2CCCN(S(=O)(=O)c3ccc(Br)cc3)CC2)c1,i,nt,i,?,nt,i
O=C(C1CCCN(c2ncnc3c2nc2n3CCCCC2)C1)N1CCN(c2ccc(F)cc2)CC1 (stereo unspecified),?,i,?,?,i,i
CCOc1ccc(S(=O)(=O)NCCc2c(C)[nH]c3c(Cl)cccc23)cc1C,i,nt,i,i,nt,?
CCN(CC)c1ccc(/C=C/c2ccccn2)cc1,0.33µM,nt,i,nt,nt,nt
COC(=O)[C@]12CCCCC=C1N(CCC1=CCCCC1)C(=O)[C@H](CC(=O)N1CCC(c3ccccc3)CC1)C2,i,?,?,?,?,i
